From ChEMBL document CHEMBL5308504, “Tm Shift (DSF) assay results for EUbOPEN Chemogenomics Library” (2023)
Several values for one entry are separate records, joined by “and”; a condition that tells them apart may be missing. Equal values may be shown once.

How the values were obtained:
[1] = target: Bromodomain-containing protein 4 (Homo sapiens) (UniProt O60885); conditions: Compound concentration 20.0 uM, Protein concentration 2.0 uM, Result type QC Liability
[2] = target: T1, Transcription intermediary factor 1-alpha (Homo sapiens) (UniProt O15164); conditions: Compound concentration 20.0 uM, Protein concentration 2.0 uM, Result type QC Liability
T1 sequence (whole entry): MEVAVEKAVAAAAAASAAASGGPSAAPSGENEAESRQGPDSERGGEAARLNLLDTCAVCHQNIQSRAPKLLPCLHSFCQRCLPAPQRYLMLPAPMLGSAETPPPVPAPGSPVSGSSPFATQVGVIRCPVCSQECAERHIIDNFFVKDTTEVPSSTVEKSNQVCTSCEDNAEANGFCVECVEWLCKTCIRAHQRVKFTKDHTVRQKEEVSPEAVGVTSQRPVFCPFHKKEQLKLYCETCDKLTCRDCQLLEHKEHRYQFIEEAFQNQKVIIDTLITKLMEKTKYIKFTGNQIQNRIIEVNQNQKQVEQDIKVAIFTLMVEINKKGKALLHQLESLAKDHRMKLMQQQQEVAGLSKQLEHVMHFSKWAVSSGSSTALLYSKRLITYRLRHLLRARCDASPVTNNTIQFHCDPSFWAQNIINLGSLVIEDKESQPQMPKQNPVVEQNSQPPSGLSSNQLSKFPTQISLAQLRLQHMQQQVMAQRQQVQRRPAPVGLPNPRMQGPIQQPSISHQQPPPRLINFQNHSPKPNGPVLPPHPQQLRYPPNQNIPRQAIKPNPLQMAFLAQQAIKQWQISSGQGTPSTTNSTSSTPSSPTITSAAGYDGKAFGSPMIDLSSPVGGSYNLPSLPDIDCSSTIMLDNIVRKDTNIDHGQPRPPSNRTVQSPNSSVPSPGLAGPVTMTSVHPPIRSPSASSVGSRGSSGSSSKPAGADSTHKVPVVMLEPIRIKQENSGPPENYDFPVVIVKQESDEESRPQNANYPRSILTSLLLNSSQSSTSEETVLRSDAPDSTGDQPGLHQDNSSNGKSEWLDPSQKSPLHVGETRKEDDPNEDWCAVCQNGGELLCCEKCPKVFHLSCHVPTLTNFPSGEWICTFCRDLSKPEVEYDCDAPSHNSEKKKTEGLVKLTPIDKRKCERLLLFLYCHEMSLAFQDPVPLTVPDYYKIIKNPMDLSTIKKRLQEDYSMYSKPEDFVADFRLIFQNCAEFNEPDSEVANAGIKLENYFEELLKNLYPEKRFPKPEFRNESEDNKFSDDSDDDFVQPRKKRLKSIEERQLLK

| SMILES | ΔTm [1] | ΔTm [2] |
| --- | --- | --- |
| CC[C@@H](Nc1c(C#N)c(-c2ccc(-c3cccc(C)c3F)cc2)nc2cnccc12)C(=O)O | -1.25 °C | -1.3 °C |
| COc1cc(Oc2nc(-c3ccc(NC(=O)C4CCOC4)cc3)nn3c(C)nc(C)c23)cc(OC)c1OC (centres undefined) | -1.75 °C | 0.42 °C |
| O=C(O)Cc1cc(I)c(Oc2ccc(O)c(I)c2)c(I)c1 | -5.23 °C | -2.6 °C |
| CC(C)NC(=O)[C@H]1CCC[C@H]1Nc1nc(Nc2ccc(C(=O)N(C)C3CCN(C)CC3)cc2)ncc1Cl | -1.48 °C and -0.92 °C | 0.3 °C and -2.89 °C |
| COc1cnccc1Nc1nc(-c2nn(Cc3c(F)cc(OCCO)cc3F)c3ccccc23)ncc1OC | 0.84 °C | -4.33 °C |
| CN1CCC(F)(Cn2cnc(-c3ccc(F)cn3)c2-c2ccnc3[nH]ccc23)CC1 | -2.6 °C | -2.99 °C |
| CN(C)C/C=C/C(=O)Nc1cccc(S(=O)(=O)N2CCC(NC(=O)c3n[nH]cc3NC(=O)c3c(Cl)cc(Cl)cc3Cl)CC2)c1 | -1.08 °C | 0.7 °C |
| CN1C(=O)[C@@H](NC(=O)c2cc(Cc3ccccc3)on2)COc2ccccc21 | -1.02 °C | -3.21 °C |
| COc1cccc(CNc2ccc(S(=O)(=O)Nc3nc4ccccc4s3)cc2)c1O | 0.58 °C | 0.53 °C |
| CC(C)(O)c1coc(S(=O)(=O)NC(=O)Nc2c3c(cc4c2CCC4)CCC3)c1 | -0.92 °C | -0.55 °C |
| Cc1csc(S(=O)(=O)N(CC(C)C)c2cc3c(cc2OCc2ccc(C(=O)O)cc2)CCC3)n1 | -0.64 °C | -0.15 °C |
| CCC(=O)N[C@H]1CC[C@@H](C(=O)N(C)c2ccc(-c3nc4ccccc4o3)cc2)C1 | 0.09 °C | 0.23 °C |
| CC1(C)CCN(C(=O)C2CN(c3c4c(nc5ccnn35)CCNCC4)C2)C1 | -0.32 °C | 0.23 °C |
| O=C(Nc1cc2cc[nH]c(=O)c2cc1Cl)[C@H]1CNC[C@@H]1c1cccnc1 | -1.63 °C | -2.69 °C |
| Cc1sc(C(=O)c2cncnc2N[C@@H]2C[C@H](COS(N)(=O)=O)[C@@H](O)C2)cc1[C@@H]1NCCc2ccc(Cl)cc21 | -4.45 °C | -0.84 °C |
| Clc1ccccc1C(c1ccccc1)(c1ccccc1)n1ccnc1 | -5.6 °C | -5.38 °C |

| SMILES | ΔTm [1] | ΔTm [2] |
| --- | --- | --- |
| COC1(C#Cc2ccc(Cl)c(-c3ncc4c(n3)-c3sc(NC(C)=O)nc3CC4)c2)CCN(C)CC1 | -2.24 °C | -3.35 °C |
| CC(C)C(=O)N[C@@H]1CCN(C(=O)Nc2nc3c(s2)-c2nc(-c4ccccc4Cl)ncc2CC3)C1 | -0.28 °C | -3.41 °C |
| Cn1cc(-n2cnc3c(NCc4nc5cc(Cl)c(Cl)cc5[nH]4)nc(N4CCOCC4)nc32)cn1 | 0.71 °C | -0.85 °C |
| Cc1ccc(NC(=O)c2ccc3c(c2)OCCO3)cc1NC(=O)c1ccc2nc(OCCN3CCCC3)ccc2c1 | -12.8 °C | -0.86 °C |
| C[C@@H]1OCC2(CCN(c3cnc(Sc4ccnc(N)c4Cl)c(N)n3)CC2)[C@@H]1N | -2.61 °C | -0.86 °C |
| Cc1cc2c(-c3ccco3)cnc(N[C@@H]3CCN(C)C[C@H]3C(=O)NC3CCCCC3)c2[nH]c1=O | 13.3 °C | -4.37 °C |
| Cc1ccc(-n2nc(C(C)(C)C)cc2NC(=O)Nc2ccccc2F)cc1 | -1.72 °C | -1.64 °C |
| Cc1nn(C)c(COc2ccc(N3CCN(S(=O)(=O)N(C)C)CC3)cc2)c1-c1cccc2c(CCCOc3cccc4ccccc34)c(C(=O)O)n(CCN3CCOCC3)c12 | -12.6 °C | -0.84 °C |
| COc1nc2ccc([C@@](O)(c3ccccc3)C3CCN(C(C)=O)CC3)cc2c(Cl)c1Cc1ccc(-n2cccn2)cc1 | -3.41 °C | -0.87 °C |
| COc1ccc(CC[C@@H](OC(=O)[C@@H]2CCCCN2C(=O)[C@H](c2cc(OC)c(OC)c(OC)c2)C2CCCCC2)c2cccc(OCCN3CCOCC3)c2)cc1OC | -4.68 °C | -1.51 °C |
| CCC(C)(C)CC[C@H](NC(=O)N1CCOCC1)C(=O)NC1(C#N)CCN(C)CC1 | -0.41 °C | 0.53 °C |
| CN(C)C(=O)Cn1cc(-c2nc(C3(c4ccc(-c5cnc(N)nc5)cc4)CC3)no2)cn1 | -1.16 °C | 0.32 °C |
| Cc1cc(NC(=O)c2cccc(NC(=O)/C=C/CN(C)C)c2)ccc1Nc1nccc(-c2cccnc2)n1 | -1.31 °C | -1.44 °C |
| CC(=O)c1c(C)c2cnc(Nc3ccc(N4CCNCC4)cn3)nc2n(C2CCCC2)c1=O | -1.52 °C and 0.07 °C | -1.97 °C and -2.09 °C |
| CCN(C(=O)c1cc(F)ccc1Oc1cncnc1N1CC2(CCN(C[C@H]3CC[C@H](NS(=O)(=O)CC)CC3)CC2)C1)C(C)C | -1.64 °C | -1.14 °C |
| c1ccc(C2CCN(c3cnc4c(N5CCOCC5)nccn34)CC2)cc1 | -0.69 °C | -1.25 °C |
